# Experimental data: ChEMBL document CHEMBL3988442, “University of Dundee, Small-Polar-MMV Screening Library” (2021)
# For some of these results: Measured potencies and affinities stand elsewhere.
# Key:
# Parameters in all cases: scale not given: direction of the effect not stated beside the values
# [1] = target: Protein translocase subunit SecA (Escherichia coli (strain K12)) (UniProt P10408); assay: Assay to Identify E. coli SecA ATPase Inhibitors; assay type: functional; conditions: 30 µM
# [2] = target: T1, Ubiquitin-activating enzyme e1, putative (Leishmania donovani (strain BPK282A1)) (UniProt E9BSI1); assay: Leishmania donovani Ubiquitin Activating Enzyme (LdE1); assay type: functional; conditions: 30 µM
# T1 sequence (whole entry): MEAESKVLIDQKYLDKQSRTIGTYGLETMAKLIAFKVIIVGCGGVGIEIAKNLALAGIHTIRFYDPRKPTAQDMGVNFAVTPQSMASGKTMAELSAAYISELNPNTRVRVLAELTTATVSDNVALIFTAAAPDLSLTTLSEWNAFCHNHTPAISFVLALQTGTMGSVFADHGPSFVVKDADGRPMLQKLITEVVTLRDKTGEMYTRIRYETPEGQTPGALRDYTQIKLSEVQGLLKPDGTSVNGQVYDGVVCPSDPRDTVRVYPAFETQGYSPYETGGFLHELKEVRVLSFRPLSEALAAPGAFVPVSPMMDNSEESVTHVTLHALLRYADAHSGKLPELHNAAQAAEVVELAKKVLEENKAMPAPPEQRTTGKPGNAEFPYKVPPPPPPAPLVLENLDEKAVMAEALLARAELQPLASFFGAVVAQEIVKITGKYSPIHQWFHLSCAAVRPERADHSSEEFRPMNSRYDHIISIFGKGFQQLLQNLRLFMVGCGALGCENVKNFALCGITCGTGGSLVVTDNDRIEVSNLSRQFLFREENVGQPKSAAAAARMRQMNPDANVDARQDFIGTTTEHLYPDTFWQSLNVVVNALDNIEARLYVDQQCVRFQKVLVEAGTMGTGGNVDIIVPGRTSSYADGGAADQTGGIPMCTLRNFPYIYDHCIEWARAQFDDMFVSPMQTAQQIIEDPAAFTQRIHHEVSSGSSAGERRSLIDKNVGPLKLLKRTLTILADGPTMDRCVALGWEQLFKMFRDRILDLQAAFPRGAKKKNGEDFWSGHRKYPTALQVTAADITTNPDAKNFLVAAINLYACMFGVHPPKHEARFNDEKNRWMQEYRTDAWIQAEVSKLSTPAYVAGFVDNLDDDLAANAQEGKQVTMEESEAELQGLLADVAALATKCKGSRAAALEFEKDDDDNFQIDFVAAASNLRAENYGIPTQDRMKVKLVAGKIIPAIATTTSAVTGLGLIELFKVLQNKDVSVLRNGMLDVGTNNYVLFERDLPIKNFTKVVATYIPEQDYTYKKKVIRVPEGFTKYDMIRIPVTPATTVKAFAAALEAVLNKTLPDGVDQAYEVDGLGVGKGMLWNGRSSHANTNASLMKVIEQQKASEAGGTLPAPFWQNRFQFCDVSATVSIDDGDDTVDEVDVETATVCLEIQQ
# [3] = target: AMP-activated protein kinase, AMPK (Homo sapiens) (UniProt P54646+O43741+P54619+Q9UGJ0+Q9Y478+Q13131+Q9UGI9); assay: AMP-dependent Kinase enzyme assay. An in vitro enzyme assay that detects ADP turnover that is directly proportional to AMPK activity. This uses naive AMPK that is activated during the assay with MK-8722; assay type: functional; conditions: 30 µM
# [4] = target: Sialic acid-binding Ig-like lectin 9 (Homo sapiens) (UniProt Q9Y336); assay: Hs-Siglec9 ALPHAscreen SOP 20170721; conditions: 10 µM
# Trypanosoma cruzi = assay: Trypanosoma cruzi phosphomannomutase and mannose-1-phosphate guanylyltransferase assay; assay type: functional; conditions: 10 µM
# [5] = target: T2, Arginase-2, mitochondrial (Homo sapiens) (UniProt P78540); assay: in vitro enzyme assay to detect the production of urea directly proportional to the activity of Arginase II; assay type: functional; conditions: 33.3 µM; further: in the data most compounds retested in dose-response had high values
# T2 sequence (whole entry): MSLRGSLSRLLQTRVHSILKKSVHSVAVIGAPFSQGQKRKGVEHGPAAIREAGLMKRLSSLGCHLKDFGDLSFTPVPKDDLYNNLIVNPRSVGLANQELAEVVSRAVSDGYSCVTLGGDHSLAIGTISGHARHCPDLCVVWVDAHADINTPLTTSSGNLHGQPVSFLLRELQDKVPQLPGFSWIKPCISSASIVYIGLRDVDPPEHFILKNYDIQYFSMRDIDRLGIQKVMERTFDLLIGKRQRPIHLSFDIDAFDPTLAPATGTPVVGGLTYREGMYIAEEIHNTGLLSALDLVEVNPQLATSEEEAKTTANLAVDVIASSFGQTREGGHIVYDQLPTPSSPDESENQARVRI
# [6] = target: T3, Proteasome subunit beta (Trypanosoma cruzi) (UniProt O96673); assay: Trypanosoma cruzi proteasome chymotrypsin-like activity (TcProtChymo) assay.; further: in the data most compounds retested in dose-response had high values; assay type: functional; conditions: 9.37 µM
# T3 sequence (whole entry): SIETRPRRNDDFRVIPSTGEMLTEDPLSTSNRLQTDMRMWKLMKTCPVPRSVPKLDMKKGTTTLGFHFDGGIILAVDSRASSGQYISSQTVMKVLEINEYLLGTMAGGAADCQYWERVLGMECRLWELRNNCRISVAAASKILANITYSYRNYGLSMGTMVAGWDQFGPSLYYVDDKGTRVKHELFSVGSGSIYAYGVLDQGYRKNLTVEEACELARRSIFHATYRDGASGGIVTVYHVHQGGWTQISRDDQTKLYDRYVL
# Homo sapiens = species: Homo sapiens; assay: To identify inhibition of the IFN signalling (Jak-Stat) pathway via expression of an eGFP reporter gene under the control of an IFN-stimulated response element (ISRE) containing MxA promoter.; assay type: functional; conditions: 30 µM
# [7] = target: T4, Tyrosyl-tRNA synthetase, putative (Trypanosoma cruzi (strain CL Brener)) (UniProt Q4DSP6); assay: Trypanosoma cruzi tyrosyl tRNA synthetase (TcYRS) _High Tyrosine SOP; assay type: functional; conditions: 30 µM; further: in the data most compounds retested in dose-response had high values
# T4 sequence (whole entry): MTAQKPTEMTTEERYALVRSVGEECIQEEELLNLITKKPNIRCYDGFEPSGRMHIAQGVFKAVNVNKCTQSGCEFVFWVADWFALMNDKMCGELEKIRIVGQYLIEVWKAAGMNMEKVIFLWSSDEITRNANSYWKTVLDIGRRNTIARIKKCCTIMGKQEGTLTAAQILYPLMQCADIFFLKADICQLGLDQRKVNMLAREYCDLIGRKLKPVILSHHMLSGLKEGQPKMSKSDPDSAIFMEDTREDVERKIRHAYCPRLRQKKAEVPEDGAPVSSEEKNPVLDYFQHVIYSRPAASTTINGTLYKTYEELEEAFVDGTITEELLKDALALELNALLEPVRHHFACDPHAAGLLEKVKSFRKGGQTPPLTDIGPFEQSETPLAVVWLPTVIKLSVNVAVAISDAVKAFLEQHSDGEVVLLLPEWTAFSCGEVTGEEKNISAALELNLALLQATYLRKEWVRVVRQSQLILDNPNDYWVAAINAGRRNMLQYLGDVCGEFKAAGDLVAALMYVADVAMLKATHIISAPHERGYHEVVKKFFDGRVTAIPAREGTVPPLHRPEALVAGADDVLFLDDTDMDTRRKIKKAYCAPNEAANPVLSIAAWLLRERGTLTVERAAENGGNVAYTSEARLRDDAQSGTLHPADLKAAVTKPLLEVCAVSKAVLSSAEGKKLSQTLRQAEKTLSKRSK
# [8] = target: T4, Tyrosyl-tRNA synthetase, putative (Trypanosoma cruzi (strain CL Brener)); assay: Trypanosoma cruzi tyrosyl tRNA synthetase (TcYRS) SOP; assay type: functional; conditions: 30 µM
# [9] = target: Chromo domain-containing protein 1 (Saccharomyces cerevisiae (strain ATCC 204508 / S288c) (Baker's yeast)) (UniProt P32657); assay: ScCHD-1 Enzyme Inhibition Assay; assay type: functional; conditions: 30 µM; further: in the data most compounds retested in dose-response had high values
# Chain of Chromo domain-containing protein 1 (Saccharomyces cerevisiae (strain ATCC 204508 / S288c) (Baker's yeast)) (P32657 whole entry, the tested form may be a part): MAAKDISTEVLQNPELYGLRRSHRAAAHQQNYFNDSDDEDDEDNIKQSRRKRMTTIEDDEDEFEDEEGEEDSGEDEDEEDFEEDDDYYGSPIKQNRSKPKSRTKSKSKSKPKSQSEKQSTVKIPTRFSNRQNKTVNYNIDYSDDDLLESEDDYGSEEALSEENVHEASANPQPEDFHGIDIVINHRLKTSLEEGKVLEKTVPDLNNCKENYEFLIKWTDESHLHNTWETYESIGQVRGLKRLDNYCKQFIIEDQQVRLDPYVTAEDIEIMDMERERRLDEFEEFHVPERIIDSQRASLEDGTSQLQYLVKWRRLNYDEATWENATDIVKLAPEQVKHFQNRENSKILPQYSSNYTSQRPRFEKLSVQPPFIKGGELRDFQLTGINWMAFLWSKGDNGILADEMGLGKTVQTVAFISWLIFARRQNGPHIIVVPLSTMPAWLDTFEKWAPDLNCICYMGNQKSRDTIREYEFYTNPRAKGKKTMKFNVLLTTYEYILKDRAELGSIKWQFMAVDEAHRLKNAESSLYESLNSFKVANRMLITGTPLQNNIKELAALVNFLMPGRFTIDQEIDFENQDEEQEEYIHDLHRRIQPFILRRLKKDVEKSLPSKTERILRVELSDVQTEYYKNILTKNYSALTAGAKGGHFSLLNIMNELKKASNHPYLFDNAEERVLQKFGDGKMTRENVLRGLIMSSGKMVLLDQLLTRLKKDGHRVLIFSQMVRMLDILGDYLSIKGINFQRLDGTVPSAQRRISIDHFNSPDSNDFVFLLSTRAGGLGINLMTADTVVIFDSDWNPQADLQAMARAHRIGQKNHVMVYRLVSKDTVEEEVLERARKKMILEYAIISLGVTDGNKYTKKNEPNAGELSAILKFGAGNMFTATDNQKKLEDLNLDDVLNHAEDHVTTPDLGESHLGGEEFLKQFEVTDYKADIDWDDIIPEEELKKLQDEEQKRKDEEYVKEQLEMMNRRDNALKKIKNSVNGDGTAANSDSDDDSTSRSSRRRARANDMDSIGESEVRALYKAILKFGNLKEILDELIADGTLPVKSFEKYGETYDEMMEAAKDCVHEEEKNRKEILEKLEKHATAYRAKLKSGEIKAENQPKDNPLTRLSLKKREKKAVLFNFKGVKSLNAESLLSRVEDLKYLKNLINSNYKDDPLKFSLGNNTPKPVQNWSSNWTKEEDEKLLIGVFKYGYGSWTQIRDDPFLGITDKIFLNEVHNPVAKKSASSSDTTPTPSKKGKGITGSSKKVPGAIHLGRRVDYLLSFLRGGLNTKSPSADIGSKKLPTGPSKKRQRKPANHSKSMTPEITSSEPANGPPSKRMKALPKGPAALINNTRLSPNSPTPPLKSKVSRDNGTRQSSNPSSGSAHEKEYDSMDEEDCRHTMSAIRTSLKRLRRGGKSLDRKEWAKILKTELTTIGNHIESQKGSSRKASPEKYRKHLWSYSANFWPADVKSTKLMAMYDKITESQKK
# Chain of Sialic acid-binding Ig-like lectin 9 (Homo sapiens) (Q9Y336 whole entry): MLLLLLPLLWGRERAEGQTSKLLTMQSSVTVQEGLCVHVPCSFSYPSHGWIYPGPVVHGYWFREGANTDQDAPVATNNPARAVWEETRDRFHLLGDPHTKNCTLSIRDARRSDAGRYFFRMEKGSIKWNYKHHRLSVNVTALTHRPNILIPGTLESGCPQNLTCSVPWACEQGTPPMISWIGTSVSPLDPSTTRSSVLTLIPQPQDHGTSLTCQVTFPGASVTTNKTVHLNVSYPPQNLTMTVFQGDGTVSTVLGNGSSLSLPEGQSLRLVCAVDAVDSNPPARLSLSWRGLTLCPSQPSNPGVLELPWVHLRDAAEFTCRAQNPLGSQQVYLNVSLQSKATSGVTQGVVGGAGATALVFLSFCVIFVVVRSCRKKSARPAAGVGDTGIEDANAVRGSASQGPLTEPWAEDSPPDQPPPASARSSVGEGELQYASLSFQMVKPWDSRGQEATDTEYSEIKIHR
# Chain of Protein translocase subunit SecA (Escherichia coli (strain K12)) (P10408 whole entry): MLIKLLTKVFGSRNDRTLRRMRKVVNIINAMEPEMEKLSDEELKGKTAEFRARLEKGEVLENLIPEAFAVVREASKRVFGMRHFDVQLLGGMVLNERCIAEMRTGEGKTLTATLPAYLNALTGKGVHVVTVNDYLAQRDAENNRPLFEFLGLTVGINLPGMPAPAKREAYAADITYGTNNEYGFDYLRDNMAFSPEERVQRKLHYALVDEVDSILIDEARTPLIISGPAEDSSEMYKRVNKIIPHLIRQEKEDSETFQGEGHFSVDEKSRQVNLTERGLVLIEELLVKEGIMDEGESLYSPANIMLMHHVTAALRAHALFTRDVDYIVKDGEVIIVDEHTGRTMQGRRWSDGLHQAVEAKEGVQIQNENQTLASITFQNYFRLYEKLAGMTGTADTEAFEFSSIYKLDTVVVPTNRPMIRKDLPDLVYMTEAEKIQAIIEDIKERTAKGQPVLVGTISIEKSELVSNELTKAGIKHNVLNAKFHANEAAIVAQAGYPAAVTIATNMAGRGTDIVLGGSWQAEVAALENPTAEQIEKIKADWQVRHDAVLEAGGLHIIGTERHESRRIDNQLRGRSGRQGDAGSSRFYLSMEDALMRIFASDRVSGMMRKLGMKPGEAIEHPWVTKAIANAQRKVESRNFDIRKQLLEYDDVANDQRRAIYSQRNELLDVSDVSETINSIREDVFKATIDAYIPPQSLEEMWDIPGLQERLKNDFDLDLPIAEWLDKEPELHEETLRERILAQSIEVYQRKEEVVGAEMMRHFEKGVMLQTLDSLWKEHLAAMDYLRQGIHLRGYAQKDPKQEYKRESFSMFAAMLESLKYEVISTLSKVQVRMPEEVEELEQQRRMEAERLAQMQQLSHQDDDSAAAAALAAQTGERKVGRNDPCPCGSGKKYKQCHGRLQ
SMILES,Percent Effect [1],Percent Effect [2],Percent Effect [3],Percent Effect [4],Percent Effect (Trypanosoma cruzi),Percent Effect [5],Percent Effect [6],Percent Effect (Homo sapiens),Percent Effect [7],Percent Effect [8],Percent Effect [9]
Cn1ccc(CN2CCC(Oc3ccccc3)CC2)cc1=O,-4.18%,18.2%,-0.911%,1.02%,-1.69%,-0.356%,4.05%,-2.92%,11.7%,24.4%,-10.1%
Cc1nc2c(c(N3CC=CC3)n1)CCN(Cc1ccoc1)CC2,-7.04%,5.2%,2.16%,4.88%,-1.87%,1.38%,9.65%,-16.9%,3.23%,8.64%,1.68%
COc1ccc(OC)c(NC(=O)NCC(O)c2ccc(F)c(F)c2)c1 (stereo not given),-0.0799%,8.86%,8.98%,-1.21%,-5.44%,3.23%,15.6%,9.13%,-1.04%,5.06%,-21.5%
O=C(c1cnccn1)N1CCOCC2(CCN(C3CCOCC3)C2)C1 (stereo not given),-3.59%,25.3%,-6.88%,-0.346%,3.54%,-0.528%,19.4%,-1.42%,8.47%,15.4%,-9.96%
CCOCCN1CCN(Cc2cccc(C(=O)N(C)C)c2)CC1,-10.3%,0%,-8.88%,18%,9.38%,-2.03%,0%,2.86%,6.93%,23.2%,46.2%
Cc1cccc2c1cnn2CCC(=O)NCC(=O)N(C)C,-1.87%,1.33%,12.2%,7.1%,-6.68%,-10%,14.2%,3.37%,4.23%,7.69%,-10.3%
CC1=Nc2c(c(=O)[nH]n2C(C)C)C(c2cccs2)S1 (stereo not given),-7.07%,-1.33%,2.48%,1.91%,0.197%,-3.7%,9.8%,11.9%,19.1%,25.6%,-2.82%
COC(=O)CCC(=O)N1CCc2[nH]nc(-c3ccc4c(c3)OCO4)c2C1,-2.09%,8.11%,6.85%,21.3%,5.18%,11.2%,0.258%,-7.33%,2.15%,6.17%,-11.9%
O=C(N1CCOCC1)[C@@]12CCO[C@@H]1CCN(Cc1ccccc1F)C2,-0.952%,-4%,-2.07%,6.8%,-6.88%,29.8%,12.2%,0.338%,1.06%,-2.56%,-3.56%
Cc1cc(CN(C)C(=O)C2CCCN(C(=O)c3ccc(Cl)cc3)C2)no1 (stereo not given),-4.75%,-39%,3.47%,5.71%,-0.885%,-20.7%,11.7%,0.275%,2.15%,11.1%,-7.95%
CCC(C(=O)NC)N(c1cccc(C)c1)S(C)(=O)=O (stereo not given),-4.2%,16%,-4.91%,18.5%,6.72%,41.7%,4.71%,9.46%,4.92%,13.6%,-3.23%
O=S1(=O)CCCN1Cc1coc(-c2cccs2)n1,-1.93%,15.3%,-14.2%,1.81%,2.82%,13.2%,23.3%,-8.56%,5.26%,12.8%,-3.41%
CC(C)COCC(NC(=O)c1cc[nH]n1)c1ccco1 (stereo not given),-5.65%,24.3%,-9.5%,15.5%,1.79%,-13.6%,5.59%,19.5%,4.43%,18.5%,-12.3%
CCC(NC(=O)C1CCN(S(C)(=O)=O)CC1)c1ccc(OC)c(C)c1 (stereo not given),-0.552%,2.6%,0.574%,27.4%,4.03%,-4.14%,15.3%,-3.86%,2.15%,1.24%,120%
O=C1NC(c2ccccc2)=N[C@@]12CC[C@@H]1CN(CC3CCOCC3)C[C@@H]12,-1.53%,0%,5.75%,-1.86%,-1.54%,-48.6%,0.684%,-0.209%,-27.1%,-5%,-1.93%
CCN1CCN(C2CCN(Cc3nc4ccccc4o3)CC2)C1=O,-1.89%,10.4%,0.349%,-1.67%,1.67%,-2.74%,14.2%,-19%,7.62%,21.2%,-20.3%
O=C(COCC1CC1)N1CCCC(n2cccn2)C1 (stereo not given),-2.32%,13.9%,1.73%,-2.9%,-2.36%,2.8%,13.4%,-5.32%,-1.04%,-7.59%,-22.9%
Cc1ccc(CC(=O)N2CCCC(c3cc(C)[nH]n3)C2)cn1 (stereo not given),-4.35%,13.5%,-1.96%,17.6%,5.66%,-4.25%,3.77%,12.1%,3.96%,15.8%,-0.933%
COCCN1CCC(CNC(=O)C2(c3cccc(C)c3)CC2)CC1,-2.68%,3.8%,0.953%,1.27%,-4.82%,2.8%,0.172%,7.85%,1.04%,2.53%,-25%
CC(=O)Nc1nc(C(=O)NC(C)c2ccc(F)cc2)cs1 (stereo not given),-2.72%,15.6%,16.6%,-7.49%,6.76%,-9.05%,11.1%,-15.4%,8.57%,21.2%,-24.3%
